In PubChem BioAssay AID602449 (Sanford-Burnham Center for Chemical Genomics, 2012) one finds inhibition data, which are given here for 94 compounds.

In all, about 360,000 compounds went through this assay and about 5,000 (1.4%) were called active. Shown is part of a subset that was picked to be rich in actives. Values without a mark were called inactive.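 The calls were made as follows: active = inhibition of 50% or more, scaled per plate between neutral and stimulator controls; inactive = the rest.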

The experiment is described as follows: blockers of Ca2+-induced mitochondrial swelling – biochemical, isolated mouse mitochondria, absorbance, primary screen (AID 602449).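 Also: 0% = DMSO wells given calcium and 100% = 1 mM EGTA wells.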 The note with it: 30 min, at 10 µM, active compounds read high.
A word on the inhibition: it is the change of the read-out against control, counted positive when it falls. In the case of `Cc1ccc(-c2nc3c(Cl)cc(C(F)(F)F)cn3c2Cc2cccc(Cl)c2)cc1`, the inhibition was 4.1%.
As to `Cc1ccc(OCC(=O)N2CCN(S(=O)(=O)c3ccc(Cl)s3)CC2)cc1C`, the inhibition was 2.3%.
Take `CCCCn1c(N)c(N(CC(C)C)C(=O)c2ccc(Br)o2)c(=O)[nH]c1=O`: the inhibition is -1.5%.
As for `CC(=O)c1c(C)[nH]c(C(=O)OCC(=O)Nc2sc3c(c2C#N)CCCC3)c1C`, the figure is 98.8% (active).
Regarding `CCCC1=Nc2cc(C(=O)NCCN3CCCC3)ccc2Sc2ccccc21`, the inhibition is -1.2%.
Take `O=C(Nc1cc(S(=O)(=O)N2CCCCC2)ccc1Cl)C1COc2ccccc2O1` (centres undefined): the inhibition was -0.4%.
In the case of `NS(=O)(=O)c1ccc2nc(NC(=O)C3=COCCO3)sc2c1`, the inhibition is -0.6%.
Turning to `O=C(CCn1nnc2ccccc2c1=O)N[C@@H](Cc1c[nH]c2ccccc12)C(=O)O`, the inhibition is 1.4%.
Turning to `Cc1nc2c(OCc3ccc(Cl)cc3)cccn2c1N(C)Cc1cccs1`, the inhibition was 79.6% (active).
As to `COC(=O)c1c(C)[nH]c(C(=O)/C=C/c2ccc(Cl)cc2)c1C`, the inhibition was 102% (active).
Regarding `CCn1cc(CN2CCC(C(=O)Nc3cccc(-c4cccc(Cl)c4)c3)CC2)cn1`, the inhibition is -0.3%.
`O=C1CS(=O)CN1c1ccc(Oc2ccccc2)cc1` (centres undefined): the inhibition was 1.6%.
For the compound `Cc1ccc(C(=O)Nc2c(-c3ccccc3)[nH][nH]c2=O)cc1`, the inhibition is -0.8%.
As to `Cc1nnc(NC(=O)Nc2ccc(Cl)c(Cl)c2)s1`, the inhibition is 88.5% (active).
In the case of `Cn1c(SCC(=O)N/N=C/c2ccc(O)c(O)c2)nc2ccccc21`, the inhibition was 2.9%.
With `COc1ccc(OC)c(C(O)c2ncc(-c3cccc(C(F)(F)F)c3)[nH]2)c1` (centres undefined), the inhibition was 1%.
With `Cc1nnc(SCC(=O)N(C(C)C)C(C)C)nc1C` the figure was -1.3%; with `Cc1cc(Cl)c2oc(C(=O)NC(C)c3ccncn3)c(C)c2c1` (centres undefined), -0.4%.
Take `CCCC1OC23CCCCC2C(C#N)(C#N)C1(C#N)C(=N)O3` (centres undefined): the inhibition was 0.5%.
`CC(C)(CCl)C(=O)Nc1ccc(Sc2ccc(F)cc2)cc1`: the inhibition was 73.1% (active).
Take `Cc1cc(NC(=O)Nc2ccc(Cl)cc2)n(-c2ccccc2)n1`: the inhibition was 70.8% (active).
For the compound `CCCCNc1c(-c2cccc(Sc3ccc(OC)cc3)c2)nc2ccccn12`, the inhibition is 6.5%.
Consider `COCCCn1c(=O)/c(=C/c2ccccc2OC(C)C)s/c1=C(\C#N)C(=O)Nc1ccc(C(=O)O)cc1`, for which the inhibition is 0.6%.
Regarding `CC1=NC2(CCCc3c2no[n+]3[O-])N(O)C1(C)C` (centres undefined), the inhibition was 0.8%.
Turning to `Cc1ccc(C)c(NC(=S)NNC(=S)Nc2ccc(C(C)C)cc2)c1`, the inhibition is 93.7% (active).
In the case of `O=C(Nc1ccccc1)c1ccccc1NC(=O)C(F)(F)F`, the inhibition is 57.7% (active).
With `COc1ccc(N2CCN(CCCNC(=O)C3CCN(S(=O)(=O)N4CCOCC4)CC3)CC2)cc1` the figure was -2.8%.
For `c1ccc2c(c1)CSc1sccc1C2=C1CCNCC1`, the inhibition was 94.3% (active).
Take `COc1ccc(NC(C)=O)cc1NC(=O)CN1CCN(C2c3ccccc3-c3ccccc32)CC1`: the inhibition is -1.5%.
On to `O=C(/C=C/c1ccc(F)cc1)Nc1cccc(S(=O)(=O)Nc2cccc(C(F)(F)F)c2)c1`, for which the inhibition was 92.8% (active).
With `O=C(Nc1ccccc1)Nc1nnc(COc2ccccc2F)s1`, the inhibition is 69.5% (active).
For the compound `Cc1cc(C)c(C)c(S(=O)(=O)Nc2cccnc2)c1C`, the inhibition was 1.4%.
With `COc1ccc(C)cc1NC(=S)Nc1ccccc1SC`, the inhibition is 0.6%.
Regarding `CCc1nc2c(=O)[nH]cnc2o1`, the inhibition is -1.8%.
`COc1ccc(S(=O)(=O)NNC(=O)Nc2ccc(C)cc2)c(OC)c1`: the inhibition was -0.8%.
For `CC(NC(=S)Nc1ccc(OC(F)F)cc1)c1ccc(F)cc1` (centres undefined), the inhibition was 102% (active).
In the case of `CC(=O)C1C(c2ccc(Cl)cc2)c2c(n[nH]c2C)CC1(C)O` (centres undefined), the inhibition is 1.5%.
On to `COC(=O)[C@]12CCCCC=C1N(Cc1ccccc1)C(=O)[C@H](CC(=O)NCc1ccc(C)o1)C2`, for which the inhibition is -0.1%.
With `CSc1ncccc1C(=O)Nc1nc2ccc(F)cc2s1` the figure was 5.6%; with `COc1ccc(/C=C/C(=O)c2c(O)cc(OC)cc2OC)cc1`, 1.2%.
For `CN(Cc1nc2ccccc2c(=O)[nH]1)Cc1cc(=O)oc2ccc3ccccc3c12`, the inhibition was -0.3%.
For the compound `c1ccc(-c2cc3c(NCC4COc5ccccc5O4)ncnc3s2)cc1` (centres undefined), the inhibition was 91.4% (active).
As to `O=S(=O)(Cc1cc(Cl)nc(-c2cccnc2)n1)c1ccccc1`, the inhibition was 0.8%.
`CCC1CCCCN1C(=S)NC(=O)c1ccco1` (centres undefined): the inhibition is -3.3%.
For `CC(=O)c1ccc(NC(=O)Nc2ccc([N+](=O)[O-])cc2C)cc1`, the inhibition is 94.4% (active).
As for `Cc1c(NC(=S)NC(=O)CCc2ccccc2)c(=O)n(-c2ccccc2)n1C`, the inhibition was 0.3%.
As to `NNc1nc2c(Cl)cccc2s1`, the inhibition is -0.9%.
`COc1ccc(NC(=O)c2sc(=O)n(Cc3ccc(S(=O)(=O)N(C)C)cc3)c2C)cc1`: the inhibition is -1.7%.
Consider `OC(C#CCN1CCOCC1)(c1ccccc1)C1CCCCC1` (centres undefined), for which the inhibition is -2.4%.
For `CCO/N=C(/C)c1c(O)cc(-c2ccccc2)n(-c2ccccc2)c1=O`, the inhibition is 8.8%.
Regarding `COc1ccc(Br)cc1C(=O)NC(=S)Nc1cc(-c2nc3ccccc3[nH]2)ccc1C`, the inhibition was 70.7% (active).
As for `COC(=O)[C@@]12C[C@@H](CC(=O)NCCCCc3ccccc3)C(=O)N(CCc3ccc(OC)c(OC)c3)C1=CCC(C)(C)C2`, the figure is -2.6%; as for `CC(C)CC(COCc1ccc(Cl)cc1)N1CCN(C(=O)c2ccc(C(F)(F)F)cc2)CCC1=O` (centres undefined), -1.6%; as for `Cc1ccc(-c2nc(-c3cccnc3)sc2CC(=O)Nc2ccc(C)c(Cl)c2)cc1`, 93.3% (active).
Consider `O=C(NCCc1ccccn1)c1ccc(COc2ccccc2)o1`, for which the inhibition was -1.4%.
As for `CCCCCCCCCCCCN1C(=O)CSC1c1cccnc1` (centres undefined), the inhibition was 62.4% (active).
In the case of `CSc1nsc(SCC(=O)Nc2cc(C(=O)O)ccc2C)n1`, the inhibition is -0.5%.
Regarding `Cc1ccccc1OCCOc1ccc([N+](=O)[O-])cc1/C=N/n1cnnc1`, the inhibition was 3.3%.
`CCC(C)N1C(=O)S/C(=C/c2ccc(Sc3nc4ccccc4[nH]3)o2)C1=O` (centres undefined): the inhibition was 91.9% (active).
For `CC(C)N1C(=S)SC(C)(C)C1n1oc(=O)n(-c2ccc(Cl)c(Cl)c2)c1=O` (centres undefined), the inhibition was 92.3% (active).
With `COc1ccc(S(=O)(=O)NCC2CCCN(C(=O)c3occc3C)C2)cc1` (centres undefined) the figure was -0.5%; with `N#CC1=C(N)Oc2cc(N)ccc2C1c1ccccc1` (centres undefined), -0.1%.
With `CC(C)CCOc1ccc(C(=O)C[N+]2(C)CCOCC2)cc1` the figure was -1.9%; with `Cc1ccc(S(=O)(=O)CCC(=O)Nc2nnc(CC(C)C)s2)cc1`, 0.4%; with `Cc1sc2ncnc(N3CCC(C(=O)NNC(=O)c4ccc(F)cc4)CC3)c2c1C`, 0.7%.
As to `O=C1CSC(=S)N1c1ccc(Cl)c(Cl)c1`, the inhibition is 2.2%.
Turning to `CC(C)(C)n1c(=O)[nH]c2c(c1=O)CCC2`, the inhibition was -1.7%.
In the case of `CCC(C)NC(=O)c1ccccc1NC(=O)c1ccccc1N(C)S(C)(=O)=O` (centres undefined), the inhibition is 0.4%.
For `CN(C)CCNC(=O)c1ccc(-c2cn3c(-c4ccc(Oc5ccccc5)cc4)cnc3cn2)cc1`, the inhibition was -1.4%.
As for `COc1ccccc1P(=O)(c1ccccc1)c1ccccc1NC(C)=O` (centres undefined), the inhibition is 0.1%.
Take `CCc1ccc(CN(C)C(C)C(=O)Nc2ccc(S(=O)(=O)N3CCCC3)cc2)cc1` (centres undefined): the inhibition was 0.2%.
As for `O=S(=O)(NC(=S)Nc1ccccc1)c1ccc(F)cc1`, the inhibition was -0.7%.
Take `COc1cc(C(=O)Nc2cc(C(F)(F)F)ccc2-n2cncn2)cc(OC)c1OC`: the inhibition is -0.1%.
With `CN(C)C(CNC(=O)c1cc2ccccc2o1)c1ccccc1` (centres undefined), the inhibition was 0.1%.
With `COc1ccc(NC(=O)COC(=O)C2COc3ccccc3O2)cc1` (centres undefined), the inhibition was -0.6%.
Regarding `CCN(CC)S(=O)(=O)c1ccc(N(C)CCc2ccc(OC)c(OC)c2)nc1`, the inhibition was -2%.
Consider `CCCN1C2=C(C(=O)CCC2)C(c2ccc(O)c(Br)c2)C2=C1CCCC2=O`, for which the inhibition is 0.7%.
With `Cc1ccc(NC(=O)Nc2ccc3oc(C)nc3c2)cc1` the figure was -2.9%.
Regarding `CCc1nc2ccc(C(=O)NCCNC(C)=O)cn2c1N(CC)Cc1cccc(Br)c1`, the inhibition is -0.2%.
`COc1ccccc1C(=O)NC(=S)Nc1ccccc1N1CCCCC1`: the inhibition was 1.3%.
Take `Cc1nc2nc(SCC(=O)c3ccccc3)[nH]c2cc1Br`: the inhibition was 9.9%.
With `O=[N+]([O-])c1ccc(N=NNc2ccc([N+](=O)[O-])cc2)cc1` the figure was 21.4%; with `CN1CCN(CCNC(=O)Nc2ccc([N+](=O)[O-])cc2)CC1`, 93.8% (active); with `CN(C)C(CNC(=O)CCCOc1ccccc1)c1ccco1` (centres undefined), 1%.
On to `COc1ccc(S(=O)(=O)N2CCN(C(C)C(=O)Nc3ccc(C(C)C)cc3)CC2)cc1` (centres undefined), for which the inhibition is 0.5%.
For `O=C(OC(C(=O)NC1CCCC1)c1ccc(F)cc1)c1ccno1` (centres undefined), the inhibition was -3.3%.
Take `CCC/C(C)=N\Nc1nc2c(c(=O)n(C)c(=O)n2C)n1C`: the inhibition is 4.6%.
With `CCOC(=O)N1CCN(C(=O)C2CCN(S(=O)(=O)c3cc(Cl)ccc3OCC)CC2)CC1`, the inhibition was -0.2%.
As for `O=C(NCc1cn2ccsc2n1)Nc1cccc(Cl)c1`, the figure is -1.5%.
With `CC(C)(c1ccccc1)c1ccc(OCCN2CCCC2)cc1` the figure was 2%; with `COc1ccc(-n2c(C)cc(C(=O)COC(=O)c3cc(OC)c(OC)cc3NC(=O)c3cccs3)c2C)cc1`, 3.8%.
As for `O=S(=O)(CCc1nc2ccccc2o1)c1ccc(Cl)cc1`, the figure is -1.2%; as for `O=C(CN1CCC(NC(=O)Nc2ccccc2)CC1)Nc1cccc([N+](=O)[O-])c1`, -0.8%; as for `Cc1cc(OCCCC(=O)NCCN2C(=O)S/C(=C\c3cccnc3)C2=O)ccc1Cl`, 84.3% (active).
